The text below walks through data of PubChem BioAssay (NCATS).

Records with an inconclusive call do not appear. A call without a number means that no potency is given here. Activity calls are given as the source filed them. Calls follow the shape of the dose curve; as a rule, active = well fitted inhibition curve with a large enough effect; inconclusive = small, poorly fitted or top-dose-only effect; inactive = flat fitted curve, though single readings scatter. Numbered stars: 1 amine (or outer) side, 2 acyl side, 3 side chain; on linkers, the order of the positions; unused ones are H or OH. Bridge positions count the residues as written; N and C are the ends. Square brackets hold non-standard residues; d marks the D form. Peptide text beside a SMILES is read from it. I, II: the chains in the order shown. Actinocin(9to1) = Cc1c2oc3c(C)ccc(C(=O)[*:1])c3nc-2c(C(=O)[*:2])c(N)c1=O; aThr = C[C@H](O)[C@H](N)C(=O)O; NMeV = CN[C@H](C(=O)O)C(C)C; Sar = CNCC(=O)O
Potency is read from the fitted curve at half-maximal effect.

The test system of the test is Zika virus NS2B-NS3 protease. As to the kind of experiment: Primary screen GU AMC qHTS for Zika virus inhibitors (AID 1347154). Also: nearly all actives have a fitted effect of over 70% in size. The following applies: Zika NS2B-NS3 unlinked protease, AMC fluorogenic substrate; series mostly up to 54.1 µM. The text has this:
Avindra Nath, Ph.D., National Institute of Neurological Disorders and Stroke (NINDS), Bethesda, MD
Radhakrishnan Padmanabhan, Ph.D., Georgetown University (GU), Washington D.C.
Zika Virus causes congenital defects, including microcephaly and is associated with Guillain-Barre syndrome, eningoencephalitis and myelitis in infected adult. […] Using a target-based approach, we hope to establish a screening paradigm to uncover novel, cell-active NS2B-NS3 protease (Zika Virus) specific inhibitors from NCATS' collection of small molecules using qHTS.
Early Translation Branch (ETB)
National Center for Advancing Translational Sciences (NCATS), Rockville, MD
National Institute of Health (NIH), Bethesda, Maryland
Padmanabhan lab provided the NS2B hydrophilic domain and NS3 protease domain in a noncovalent complex used for the unlinked assay. Control compound aprotinin is obtained from Thermo Scientific (#78432; Waltham, Massachusetts). NS2B-NS3 AMC substrate (Bz-Nle-Lys-Arg-Arg-AMC; Nle-KRR-AMC) purchased from Bachem (#I-1995; Torrance, CA). Ac-VKTGKR-AMC purchased from Genscript or Bachem, Ac-FAAGKR-AMC purchased from Genscript, Ac-GLVKRR-AMC purchased from Genscript, Ac-LKKR-AMC purchased from Genscript.
GU AMC unlinked NS2B-NS3 protease qHTS protocol
Briefly, 3 microL of Zika virus unlinked NS2B-NS3 protease (25 nM for linked final concentration), in assay buffer (10 mM Tris-HCl pH 8.0 with 0.01% Tween 20) was dispensed into a 1,536-well solid-bottom black plate (Greiner Bio One, Monroe, NC). […] Plates were then read immediately on a ViewLux High-throughput CCD imager (PerkinElmer, Waltham, MA) equipped with standard UV fluorescence optics (340(30) nm excitation, 450(20) nm emission) then incubated (room temperature, protected from light) for 15 minutes (~20% conversion). The change in fluorescence intensity over the 15-minute reaction period was normalized against no-inhibitor and no-enzyme controls and the resulting percent inhibition data were fitted to a 4-parameter Hill equation. Aprotinin was used as the intraplate control.
For orientation: Quantitative high-throughput screening tests each substance at several concentrations.
For `CCCCCCCCCCCCCCC[C@@H](O)[C@H](CO)NC(C)=O`, the activity change, negative = inhibition is 7.2% [at 6.83 µM] (inactive).
Consider `COc1cc(N)c(Cl)cc1C(=O)N[C@H]1CCN(CCCOc2ccc(F)cc2)C[C@@H]1OC`, for which the Potency result was “inactive”.
Take `CCCNC(=O)[C@H]1O[C@@H]1C(=O)N[C@H](C(=O)N1CCC[C@H]1C(=O)OC)[C@@H](C)CC`: the Potency result was “inactive”.
Regarding `CCCCC/C=C\C[C@@H](O)/C=C/C=C/C=C\[C@@H](O)CCCC(=O)O`, the activity change, negative = inhibition was 25.7% [at 0.59 µM] (inactive).
Take `Nn1cc(Br)c(=O)[nH]c1=O`: the Potency entry was “inactive”.
Take `CC1CCC(C(C)C)C(P(=O)(c2ccccc2)c2ccccc2)C1` (stereo not given): the Potency result was “inactive”.
Regarding `C[C@H](CCC(=O)O)C1CC[C@H]2C3CC[C@@H]4C[C@H](O)CC[C@]4(C)C3C[C@H](O)[C@]12C` (stereo not given in full), the Potency entry was “inactive”.
For `CN1c2cc3c(cc2N=C(c2ccc(C(=O)O)cc2)c2ccccc21)C(C)(C)CCC3(C)C`, the Potency result was “inactive”.
`COc1cccc(CCc2ccccc2OCC[C@@H]2C[C@@H](O)CN2C)c1`: the Potency entry was “inactive”.
Regarding `CCCC(=O)Nc1nc2c(ncn2[C@@H]2O[C@H]3COP(=O)(O)O[C@@H]3[C@@H]2OC(=O)CCC)c(=O)[nH]1`, the Potency result is “inactive”.
For `O=C1CC[C@H](N2C(=O)c3ccccc3C2=O)C(=O)N1`, the Potency entry is “inactive”.
Turning to `Cc1cc(F)c(Nc2ncnc3cc(OCc4ccccc4)ccc23)cc1O`, the Potency entry was “inactive”.
Regarding `CC(C)NC[C@@H](O)COc1ccc(CCOCC2CC2)cc1`, the Potency result was “inactive”.
On to `O=C(O)c1cc(=O)c2ccc(Cl)cc2[nH]1`, for which the Potency result was “inactive”.
`NC(N)=NCCC[C@H](NC(=O)[C@@H](N)Cc1ccc(O)cc1)C(=O)O`: the activity change, negative = inhibition is 2.03% [at 6.83 µM] (inactive).
Regarding `CC/C=C\C/C=C\C/C=C\CCCCCCCCCCCC(=O)O`, the activity change, negative = inhibition is -2.15% [at 6.83 µM] (inactive).
Take `NCCC(=O)O`: the Potency entry was “inactive”.
For the molecule `CCC(=O)N[C@@H]1CCc2cccc(OC)c2C1`, the Potency entry was “inactive”.
For `Cc1c2oc3c(C)ccc(C(=O)N[C@@H]4C(=O)N[C@@H](C(C)C)C(=O)N5CCC[C@@H]5C(=O)N(C)CC(=O)N(C)[C@@H](C(C)C)C(=O)O[C@H]4C)c3nc-2c(C(=O)N[C@@H]2C(=O)N[C@@H](C(C)C)C(=O)N3CCC[C@@H]3C(=O)N(C)CC(=O)N(C)[C@@H](C(C)C)C(=O)O[C@H]2C)c(N)c1=O` (I: [aThr]V[dP][Sar][NMeV] / II: [aThr]V[dP][Sar][NMeV]; ester I:1-I:C, II:1-II:C; linker I:N-II:N via Actinocin(9to1)), the Potency result is “inactive”.
Consider `C=C1/C(=C\C=C2\CCCC3(C)C2CCC3C(C)/C=C/C(O)C2CC2)CC(O)CC1O` (stereo not given), for which the Potency entry was “inactive”.
Take `CN(C)CCC1(c2ccc(Cl)cc2)Cc2ccccc2C(=O)O1` (stereo not given): the Potency entry is “inactive”.
In the case of `CCC1Cc2cc(O)ccc2C2=C1c1ccc(O)cc1CC2CC` (stereo not given), the Potency was 3.77 µM (active).
Still for that read-out and setting: the same measure for `COc1ccc2c(c1)CC[C@@H]1[C@@H]2CC[C@]2(C)[C@@H](NCCCCCCN3C(=O)C=CC3=O)CC[C@@H]12`: “inactive”; for `NCC(O)COc1cccc2ccccc12` (stereo not given): “inactive”; for `COC(=O)Nc1ccc2[nH]cc(CCNC(C)=O)c2c1`: “inactive”.
On to `Nc1ccccc1C(=O)C[C@H](N)C(=O)O`, for which the Potency result is “inactive”.
Consider `COc1cccc(CNc2ccc3nc(-c4ccc(N)cc4)c(OC)n3n2)c1`, for which the Potency result was “inactive”.
Turning to `O=C(O)[C@H]1CCCNC1`, the Potency entry was “inactive”.
`CCCCC/C=C\C\C=C/C=C/C=C/[C@@H](SC[C@H](N)C(=O)O)[C@@H](O)CCCC(=O)O`: the activity change, negative = inhibition was 5.9% [at 0.59 µM] (inactive).
Turning to `CCCn1c(=O)c2[nH]c(-c3ccccc3)nc2n(CCC)c1=O`, the Potency result was “inactive”.
On to `COC(=O)CNC(=O)C(=O)OC`, for which the activity change, negative = inhibition was 11.4% [at 6.83 µM] (inactive).
Turning to `Cc1cc(C(=O)O)ccc1[C@H](N)C(=O)O`, the Potency result was “inactive”.
In the case of `O=c1ccn([C@@H]2O[C@H](COP(=O)(O)OP(=O)(O)OP(=O)(O)O)[C@@H](O)[C@H]2O)c(=O)[nH]1`, the Potency entry was “inactive”.
The same measure, in the same setting: the same measure for `CC(C)[C@@H]1C(=O)N(S(C)(=O)=O)[C@H]2CCN(C(=O)/C=C\CN3CCCCC3)[C@@H]12`: “inactive”.
As for `Cc1cccc(CCN2CCC(C(=O)c3ccc(NS(C)(=O)=O)cc3)CC2)n1`, the Potency result was “inactive”.
For `O=C(O)C1NCCN(C(=O)c2ccc3c(ccc4ccccc43)c2)C1C(=O)O` (stereo not given), the Potency result was “inactive”.
With `CC(C)C(N)C(=O)O` (stereo not given), the Potency entry was “inactive”.
Turning to `COCCNC(=O)COc1ccc(OCCNC[C@H](O)COc2ccccc2)cc1`, the Potency result was “inactive”.
For `C[C@@H](N)CCCP(=O)(O)O`, the Potency result is “inactive”.
Consider `COc1cc(C=O)c([N+](=O)[O-])cc1OC`, for which the Potency entry is “inactive”.
